# Reference: PubChem BioAssay AID1645872 (National Center for Advancing Translational Sciences (NCATS), 2021)
# Records with an inconclusive call do not appear. Activity calls are given as the source filed them. The call rests on the fitted dose curve; in most records, active means well fitted inhibition curve with a large enough effect; inconclusive means small, poorly fitted or top-dose-only effect; inactive means flat fitted curve, though single readings scatter. Numbered stars: 1 amine (or outer) side, 2 acyl side, 3 side chain; on linkers, the order of the positions; unused ones are H or OH. Peptide text beside a SMILES is read from it. CO = O=C([*:1])[*:2]
# Target: Papain (Carica papaya) (UniProt P00784)
# Sequence (P00784 whole entry, looked up): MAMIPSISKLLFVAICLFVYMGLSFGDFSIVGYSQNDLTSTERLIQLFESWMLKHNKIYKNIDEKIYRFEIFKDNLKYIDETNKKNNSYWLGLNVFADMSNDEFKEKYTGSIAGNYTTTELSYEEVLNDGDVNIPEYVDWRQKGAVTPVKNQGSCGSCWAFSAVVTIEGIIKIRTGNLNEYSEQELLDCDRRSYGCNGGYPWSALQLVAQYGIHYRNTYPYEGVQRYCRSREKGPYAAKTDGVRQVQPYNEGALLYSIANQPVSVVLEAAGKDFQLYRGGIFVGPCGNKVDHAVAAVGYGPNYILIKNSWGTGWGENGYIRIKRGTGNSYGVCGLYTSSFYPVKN
# Assay: Confirmatory qHTS assay for inhibitors of the protease papain
# Settings: papain Z-FR-AMC cleavage, fluorescence; series mostly up to 49.8 µM
# Source text: Principal Investigator: Sam Michael National Center for Advancing Translational Sciences, National Institutes of Health, Rockville, MD Current high-throughput screening (HTS) assay validation is often a manual process, though this can be enhanced by design-of-experiment approaches. An artificial intelligence-driven (AI/ML) assay optimization was developed as part of the NCATS A Specialized Platform for Innovative Research Exploration (ASPIRE) Initiative to accelerate preclinical drug discovery. We describe the development of an autonomous Cloud-based computational driven assay optimization system using the Kebotix adaptive optimization algorithm. The Kebotix Bayesian optimization algorithm identify and test the global optimum of the full 294 design-of-experiment (DOE) with a high optimization probability > 95%, and achieved a five-fold reduction in costs for reagents and lab supplies and HTE run-time. The proposed algorithm found suitable conditions for optimal assay performance. A cell-free assay for papain protease activity was chosen for proof-of-concept. This assay was ideal because its low cost and suitable for large amount of experiments, and previous NCATS experience would allow for historical comparisons. […] Described herein is the results of the papain qHTS assay.
# PROTOCOL TABLE SEQUENCE No. (e.g., 1, 2, 3, etc.); PARAMETER (e.g., Cells, Incubation, Reagent, etc.); VALUE and DESCRIPTION. 1; Reagent; 3 uL; 4/3x Enzyme solution (working concentration of 5 nM) or 3 uL buffer 2; Compounds; 17 nL; library compounds and controls (working concentration of 169 nM - […]) 3; Time; 15 min; room temperature incubation 4; Reagent; 1 uL; 4x 2 uM Z-FR-AMC substrate 5; Centrifugation; 1000 rpm; 15 sec centrigure 6; Detection; Fluorescence Read 1; ViewLux plate reader 7; Time; 10 min; room temperature incubation 8; Detection; Fluorescence Read 2; ViewLux plate reader NOTES (numbers refer to Sequence numbers above; values are from representative experiments) 1; Dispense 3 uL of [4/3x] 5 nM Papain-buffer solution in medium-binding black solid-bottom Greiner plates (789176-F); columns 1-2 and […]. Dispense 3 uL of assay buffer (100 mM Na-acetate pH 5.5, 5 mM DL-Cysteine, 0.01% Tween20) to columns 3 and 4. 2; Compounds are single pin-transferred (17 nL) for a final concentration range of 0.664 nM - 39.2 uM. 3; Room temperature incubation. 4; Dispense 1 uL of [4x] 2 uM Z-FR-AMC substrate solution into the assay plate, columns 1 - 48. 5; Centrifuge the assay plate to remove bubbles. 6; Initial fluorescence signal (Read 1) is obtained using the ViewLux plate reader (PerkinElmer) equipped with a 340(30) nm excitation filter; 450(20) nm emission filter; 2 sec exposure time at energy set to 2000. 7; Room temperature incubation in the dark. 8; Final fluorescence signal (Read 2) is obtained using the ViewLux plate reader (PerkinElmer) equipped with a 340(30) nm excitation filter; 450(20) nm emission filter; 2 sec exposure time at energy set to 2000.
row,Compound,Potency
1,N#Cc1nc(Nc2cccc(Cl)c2)nc(NC2CCCC2)n1,289 nM (active)
2,N#Cc1nc(Nc2ccccc2)nc(NC2CCCC2)n1,81.4 nM (active)
3,N#Cc1nc(Nc2ccc(F)cc2)nc(NC2CCCC2)n1,102 nM (active)
4,CC(=O)N[C@@H](CC(C)C)C(=O)N[C@@H](CC(C)C)C(=O)N[C@H](C=O)CCCN=C(N)N,10.2 nM (active)
5,COc1ccc(Nc2nc(C#N)nc(NC3CCCC3)n2)cc1,102 nM (active)
6,CC(C)C[C@H](NC(=O)[C@@H](NC(=O)N[C@@H](Cc1ccccc1)C(=O)O)[C@H]1CCN=C(N)N1)C(=O)N[C@H](C=O)Cc1ccccc1,10.2 nM (active)
7,N#Cc1nc(Nc2cccc(F)c2)nc(NC2CCCC2)n1,115 nM (active)
8,N#Cc1nc(Nc2cc(F)cc(F)c2)nc(NC2CCCC2)n1,162 nM (active)
9,COc1cccc(Nc2nc(C#N)nc(NC3CCCC3)n2)c1,57.6 nM (active)
10,O=c1oc(Cl)c(Cl)c2ccccc12,inactive
11,CC(C)C(NC(=O)C(CCCN=C(N)N)NC(=O)NC(Cc1ccccc1)C(=O)O)C(=O)NC(C=O)CCCN=C(N)N (stereo not drawn) ({Phe-CO}-Arg-Val-Arg-aldehyde; configuration not given here),12.9 nM (active)
12,CCOc1nc(C#N)nc(N2CCCCC2)n1,182 nM (active)
13,Cc1cccc(Nc2nc(C#N)nc(NC3CCCC3)n2)c1,64.7 nM (active)
